This is an account of results in PubChem BioAssay (NCATS).

“And” between values parts separate entries of the source, which are not always exact repeats. Equal values may be shown once. Inconclusive results are not listed. The source made the active and inactive calls. Calls come from the whole dose curve; as a rule, active = well fitted cell-killing curve with a large enough effect; inconclusive = small, poorly fitted or top-dose-only effect, or effect the other way; inactive = no such curve, though single readings can be large or run the other way.
Potency is the fitted concentration of half-maximal effect.

The test is described as follows: Viability qHTS for spleen associated tyrosine kinase inhibitor (SYKi) drug resistant MV4-11 cells (AID 1963824). Note: nearly all actives have a fitted effect of over 35% in size. The settings on record: SYKi-resistant MV4-11 viability, CellTiter-Glo, 72 h; series mostly up to 45 µM; viability, % of control: at the top concentration. Put shortly:
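SYK inhibitor-resistant MV4-11 AML cells, 500 per well, added to predispensed compounds and incubated 72 hr at 37 C, 5% CO2. Viability measured by CellTiter-Glo luminescence after 10 min at room temperature.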
In the case of `C[C@@H]1C[C@@H]2O[C@H]2/C=C\C=C\C(=O)Cc2c(Cl)c(O)cc(O)c2C(=O)O1`, the Potency is 0.064 µM (active). As to `CN1CCN(Cc2ccc(NC(=O)Cc3ccc(Oc4cc(NC(=O)C5CC5)ncn4)cc3)cc2C(F)(F)F)CC1`, the “viability, % of control” value is 3.18% (inactive). For `CCCCN(CCCC)CCCOC(=O)c1ccc(N)cc1`, the “viability, % of control” value was 69% (inactive). In the case of `O=C(Nc1ccc(Cl)cc1)Nc1cccc(-c2cccc(N3CCCC3)n2)c1`, the Potency is 14.6 µM (active). Take `CCC(C)C(=O)OC1CC(O)C23C4OCC5(C(O)CC2C1(C)C(O)O4)C3C(=O)C(O)C1(C)C(O)(c2ccoc2)CC2OC251` (configuration not stated): the Potency is 0.432 µM (active). Still for that read-out and setting: the value for `CCOc1ccc(Cc2nccc3cc(OCC)c(OCC)cc23)cc1OCC` was 0.15 µM (active). In the case of `C=C[C@H]1[C@H](O[C@@H]2O[C@H](CO)[C@@H](O)[C@H](O)[C@H]2O)OC=C(C(=O)OC)[C@H]1CC=O`, the “viability, % of control” value is 103% (inactive). As for `C[C@@H]1O[C@@H](O[C@H]2[C@H](O)[C@@H](C(=O)O)O[C@@H](O[C@H]3CC[C@@]4(C)C(CC[C@]5(C)C4CC=C4C6CC(C)(C)CC[C@]6(C(=O)O)CC[C@]45C)C3(C)C)[C@@H]2O[C@@H]2OC[C@@H](O)[C@H](O)[C@H]2O)[C@H](O)[C@H](O)[C@H]1O` (some centres not stated), the viability, % of control was 92.4% [at 9.25 µM] (inactive). With `CC(=O)OC[C@]12[C@H](OC(C)=O)C(=O)[C@@H]3[C@@H](OC(C)=O)[C@@]14O[C@@]3(C)COC(=O)c1cccnc1[C@@H](C)[C@H](C)C(=O)O[C@@H]([C@H](OC(C)=O)[C@@H]2OC(C)=O)[C@]4(C)O`, the “viability, % of control” value is 93.7% [at 17.3 µM] (inactive).

As for `NC(=O)c1cnc(-c2ccc(C3(N)CCC3)cc2)c(-c2ccccc2)c1`, the Potency is 20.9 µM (active) and 580 nM (active). As to `Cc1c(O)cc2c(c1O)COC1(O)CCCOC21` (configuration not stated), the “viability, % of control” value was 111% (inactive).

`CC1OC(OC2C(OC3C(O[C@H]4CC[C@@]5(C)C(CC[C@]6(C)C5C(=O)C=C5C7CC(C)(C)CC(O)[C@]7(C)CC[C@]56C)C4(C)C)OC(C(=O)O)C(O)C3O)OCC(O)C2O)C(O)C(O)C1O` (some centres not stated): the viability, % of control is 71.2% [at 9.25 µM] (inactive).

Turning to `CS(=O)(=O)Nc1ccc2oc3c(OC(F)F)ccc(C(=O)Nc4c(Cl)cncc4Cl)c3c2c1`, the Potency is 23.1 µM (active). Take `CC(C)c1cc(-c2ccc(F)c3ccccc23)nc(N)n1`: the Potency was 5.17 µM (active). For `COC(=O)CC(O)C1OC(c2ccccc2)C(O)C1O` (configuration not stated), the “viability, % of control” value was 55.5% (inactive). On to `CCn1c(-c2nonc2N)nc2cncc(C(=O)N3CC[C@H](N)C3)c21`, for which the Potency is 8.2 µM (active). As for `O=C1NC(=O)/C(=C\c2ccc(-c3ccc(F)cc3O)o2)S1`, the Potency is 11.6 µM (active). For the molecule `Nc1nc(NCC2CCC(CNS(=O)(=O)c3cccc4ccccc34)CC2)nc2ccccc12` (configuration not stated), the Potency is 2.31 µM (active). For `CCNC(=O)Nc1ccc(-c2nc3c(c(N4CCOCC4C)n2)CCN(C2COC2)C3)cc1` (configuration not stated), the Potency was 1.16 µM (active). On to `COc1nnc2ccc(N3CCC(c4ccc(OCCN5CCN(C)C(=O)[C@H]5C)cc4)CC3)nn12`, for which the Potency was 0.0372 µM (active). Turning to `C/C=C1\[C@H](O[C@@H]2O[C@H](CO)[C@@H](O)[C@H](O)[C@H]2O)OC=C(C(=O)OC)[C@H]1CC(=O)O`, the “viability, % of control” value is 62.2% [at 17.3 µM] (inactive). Turning to `CCCn1cc2c(nc(NC(=O)Nc3ccc(OC)cc3)n3nc(-c4ccco4)nc23)n1`, the “viability, % of control” value was 79.6% (inactive). Take `C[C@@H]1O[C@@H](O[C@@H]2[C@@H](O)[C@H](O[C@H]3CC[C@@]4(C)C(CC[C@]5(C)C4CC=C4[C@@H]6CC(C)(C)CC[C@]6(C(=O)O[C@@H]6O[C@H](CO)[C@@H](O)[C@H](O)[C@H]6O)CC[C@]45C)C3(C)C)O[C@H](C(=O)O)[C@H]2O)[C@H](O)[C@H](O)[C@H]1O` (some centres not stated): the viability, % of control was 81.8% [at 9.25 µM] (inactive). As to `CCc1cc2c(cc1CC)CC(NCC(O)c1ccc(O)c3[nH]c(=O)ccc13)C2` (configuration not stated), the Potency is 13 µM (active). Turning to `COc1cc([C@H]2O[C@H](c3cc(OC)c4c(c3)OCO4)[C@H](C)[C@H]2C)cc(OC)c1OC`, the Potency is 0.893 µM (active). With `O=C(c1cc2c(cc1F)OC(c1ccc(F)cc1)(c1ccc(Cl)cc1Cl)O2)N1CCOCC1` (configuration not stated), the “viability, % of control” value is 1.12% (inactive). For `CC1(C)CC[C@]2(C(=O)O[C@@H]3O[C@H](CO)[C@@H](O)[C@H](O)[C@H]3O)CC[C@]3(C)C(=CCC4[C@@]5(C)CC[C@H](O[C@@H]6O[C@H](C(=O)O)[C@@H](O[C@@H]7O[C@H](CO)[C@@H](O)[C@H](O)[C@H]7O)[C@H](O)[C@H]6O)C(C)(C)C5CC[C@]43C)C2C1` (some centres not stated), the viability, % of control is 88% [at 9.25 µM] (inactive).
